TDP1 cell CPT = DT40-hTDP1 cell growth loss with CPT; chicken DT40 Tdp1-/-;hTDP1 cells + 20 nM CPT, ATP luminescence, 48 h; Potency, µM (highest dose often 46.2 µM), usual class: inhibitors; actives 12% (n = 420,000); AID 686979; also: nearly all actives have a fitted effect of over 55% in size
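Chicken DT40 Tdp1-/- cells stably complemented with human TDP1 were seeded at 400 cells/well in medium containing 20 nM camptothecin, exposed to pin-transferred compounds, and grown at 37 °C for at least 48 hr. Viability was read as ATP luminescence.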
ALOX12 inh = blocks human arachidonate 12S-lipoxygenase; purified 12hLO, xylenol orange hydroperoxide absorbance; P18054; Potency, µM (titrated, usually from 108 µM), most hits filed as inhibitors; AID 1671190; actives 1.1% (n = 580,000)
Target sequence (P18054 whole entry, looked up): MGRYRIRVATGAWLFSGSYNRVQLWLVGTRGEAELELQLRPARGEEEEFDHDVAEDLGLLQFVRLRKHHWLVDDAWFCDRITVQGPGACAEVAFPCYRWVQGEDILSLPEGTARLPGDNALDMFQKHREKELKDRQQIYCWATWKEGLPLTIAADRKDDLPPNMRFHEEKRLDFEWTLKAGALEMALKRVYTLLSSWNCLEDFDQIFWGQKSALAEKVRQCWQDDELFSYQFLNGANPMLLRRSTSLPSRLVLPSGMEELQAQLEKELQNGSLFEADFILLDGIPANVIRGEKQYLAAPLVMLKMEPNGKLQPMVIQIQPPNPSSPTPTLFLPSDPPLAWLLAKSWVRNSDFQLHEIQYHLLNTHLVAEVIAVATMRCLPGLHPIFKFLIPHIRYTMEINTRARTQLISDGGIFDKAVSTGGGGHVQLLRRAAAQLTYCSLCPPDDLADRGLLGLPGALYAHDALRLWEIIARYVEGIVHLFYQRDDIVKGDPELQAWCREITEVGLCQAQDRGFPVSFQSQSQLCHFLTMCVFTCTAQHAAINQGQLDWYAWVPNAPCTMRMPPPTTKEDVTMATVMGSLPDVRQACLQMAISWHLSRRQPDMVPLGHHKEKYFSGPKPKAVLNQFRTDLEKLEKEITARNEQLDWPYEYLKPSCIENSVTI
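Hydroperoxide product was detected by ferrous iron/xylenol orange as the 573 to 405 nm absorbance ratio. Arachidonic acid at 40 uM (final) was turned over for 30 min at room temperature by 150 nM human 12hLO, pH 7.0 Hepes buffer, after 15 min compound preincubation.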
HT1080-NT tox = kills 2HG-producing HT-1080-NT fibrosarcoma cells; actives 1.6% (n = 360,000); Potency, µM (top dose mostly 46.1 µM), actives largely listed as cytotoxic; HT-1080-NT fibrosarcoma viability, CellTiter-Glo ATP luminescence, 48 h;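 also: NT is the 2HG producing partner of a matched IDH1 knockdown line; nearly all actives have a fitted effect of over 55% in size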
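A 48-hour cytotoxicity screen used HT-1080-NT cells plated 2 hours before compound delivery. ATP-based CellTiter-Glo luminescence measured viability, normalized to DMSO and no-cell controls.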
IL-1B inflam inh = blocks inflammasome-driven IL-1 beta release | AID 743279 | THP-1 LPS/ATP IL-1B secretion, AlphaLISA, 16 h; stronger effect = lower value | activity change, % at 57.5 µM | actives 4.7% (n = 360,000); in the data active = activity change below about -50%; inconclusive = mostly about -30% to -49%
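Secreted IL-1B measured by AlphaLISA bead assay after 16 h compound exposure of THP-1 cells; compounds (final up to 57.5 uM) added 1 h before LPS (250 ng/mL) and ATP (1.25 mM) stimulation; lower signal means less secretion.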
HT1080 IDH1KD tx = kills HT-1080 cells with IDH1 knockdown; HT-1080 IDH1 knockdown viability, ATP luminescence, 48 h; Potency, µM (top dose mostly 46.1 µM), actives largely listed as cytotoxic; actives 2% (n = 360,000)
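IDH1KD HT-1080 cells, 750/well, RPMI + 5% FBS; compound pinned after 2 h settling; 48 h, 37 °C; CellTiter-Glo luminescence; % activity normalised to DMSO and no-cell wells; curves fitted, classed by r2 and efficacy.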
DT40 TDP1 no CPT = qHTS for Inhibitors of human tyrosyl-DNA phosphodiesterase 1 (TDP1): qHTS in cells in absence of CPT; Potency, µM (series often up to 46.2 µM), hits mostly inhibitors; actives 15% (n = 420,000); DT40 Tdp1-/- hTDP1 cells, no CPT, ATP luminescence, 48 h; also: nearly all actives have a fitted effect of over 55% in size
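Chicken DT40 Tdp1-/- cells stably complemented with human TDP1 were seeded at 400 cells/well with DMSO in place of 20 nM camptothecin. After compound pinning, cells grew at least 48 hr at 37 °C; viability read by CellTiter-Glo luminescence.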
Large screens that a line does not name were inactive. The sample as a whole holds a higher share of hits than the screen did. Unless noted, calls follow the shape of the dose curve; as a rule, active = well fitted curve in the direction sought with a large enough effect; inconclusive = small, poorly fitted or top-dose-only effect, or another doubt; inactive = no such curve, though single readings can be large; an effect the other way counts as inactive or inconclusive.

COc1ccc(OC)c(NS(=O)(=O)c2ccc(-c3cc(C)no3)s2)c1	TDP1 cell CPT 1.3µM, DT40 TDP1 no CPT 0.581µM (no result: HT1080-NT tox, IL-1B inflam inh, HT1080 IDH1KD tx)
CCCCN1C(=O)C(O)(CC(=O)c2c(C)cc(C)cc2C)c2ccccc21 (stereo not drawn)	none (no result: TDP1 cell CPT, HT1080-NT tox, IL-1B inflam inh, HT1080 IDH1KD tx, DT40 TDP1 no CPT)
COC(=O)c1cc(S(=O)(=O)Nc2ccccc2F)c[nH]1	none (no result: TDP1 cell CPT, HT1080-NT tox, IL-1B inflam inh, HT1080 IDH1KD tx, DT40 TDP1 no CPT)
O=C(Nc1ccc(Oc2ccccc2)cc1)N[C@H]1CO[C@H]2[C@@H]1OC[C@@H]2n1cc(-c2ccccc2)nn1	none (no result: TDP1 cell CPT, HT1080-NT tox, IL-1B inflam inh, HT1080 IDH1KD tx, DT40 TDP1 no CPT)
CCN1CCN(Cc2c(O)ccc3oc(C)c(C(=O)Nc4cccc(C(F)(F)F)c4)c23)CC1	TDP1 cell CPT 14.6µM, DT40 TDP1 no CPT inconclusive (no result: HT1080-NT tox, IL-1B inflam inh, HT1080 IDH1KD tx)
O=C1NCc2ccccc2CC12CCCN2Cc1c(F)cccc1F (stereo not drawn)	none (no result: TDP1 cell CPT, HT1080-NT tox, IL-1B inflam inh, HT1080 IDH1KD tx, DT40 TDP1 no CPT)
CCOC(=O)c1ccc(NC(=O)CCc2nc(-c3ccccc3)no2)cc1	TDP1 cell CPT 18µM, DT40 TDP1 no CPT 29µM
CCOC(=O)c1cc(-c2ccc(N3CCOCC3)cc2)nn1-c1ccccc1C(=O)O	none
O=C(c1ccc(Cl)cc1)N1CCC2(CC1)CC(Cc1ccccc1)=NO2	none (no result: TDP1 cell CPT, HT1080-NT tox, IL-1B inflam inh, HT1080 IDH1KD tx, DT40 TDP1 no CPT)
CC(Oc1ccc(C#N)cc1)C(=O)N1CC=C(c2ccccc2)CC1 (stereo not drawn)	TDP1 cell CPT inconclusive, HT1080-NT tox inconclusive, IL-1B inflam inh -61, HT1080 IDH1KD tx inconclusive, DT40 TDP1 no CPT inconclusive
O=C(CCNC(=O)c1ccc(Br)cc1)Nc1cccc(S(=O)(=O)N2CCCCCC2)c1	TDP1 cell CPT 13µM, DT40 TDP1 no CPT inconclusive
CC(C)=CC(=O)Nc1cccc(S(=O)(=O)NC2=NCCCCC2)c1	none
O=C(CNS(=O)(=O)c1ccc2ccccc2c1)OCc1csc(-c2ccccc2)n1	TDP1 cell CPT inconclusive, ALOX12 inh inconclusive, DT40 TDP1 no CPT 21µM
NC(=O)c1cccc(-c2ccnc3c2CC(C(=O)Nc2cccc(Oc4ccccc4)c2)O3)c1 (stereo not drawn)	TDP1 cell CPT inconclusive, HT1080-NT tox inconclusive, HT1080 IDH1KD tx 23.1µM, DT40 TDP1 no CPT inconclusive (no result: ALOX12 inh)
COC1C(=O)N(CC2CC2)C12CCN(C(=O)Cc1c[nH]c3ccccc13)CC2 (stereo not drawn)	none (no result: TDP1 cell CPT, HT1080-NT tox, IL-1B inflam inh, HT1080 IDH1KD tx, DT40 TDP1 no CPT)
Nc1nc2c(ncn2COC(CO)CO)c(=O)[nH]1	TDP1 cell CPT 1.3µM, DT40 TDP1 no CPT 2.59µM
CCOC(=O)N1CCN(C(=O)CS(=O)(=O)c2cn(Cc3ccccc3C)c3ccccc23)CC1	DT40 TDP1 no CPT inconclusive (no result: ALOX12 inh)
O=Cc1ccc(N2CCN(C(=O)N3CCOCC3)CC2=O)cc1	none (no result: TDP1 cell CPT, HT1080-NT tox, IL-1B inflam inh, HT1080 IDH1KD tx, DT40 TDP1 no CPT)
O=C(CSc1nnc(-c2cccc(S(=O)(=O)N3CCOCC3)c2)n1C1CCCCCC1)NCc1ccccc1	TDP1 cell CPT 22µM, DT40 TDP1 no CPT inconclusive
O=C(Cn1c(=O)oc2cc(S(=O)(=O)N3CCCC3)ccc21)NCc1ccc(Cl)cc1	TDP1 cell CPT 16µM, ALOX12 inh inconclusive, DT40 TDP1 no CPT 21µM (no result: HT1080-NT tox, IL-1B inflam inh, HT1080 IDH1KD tx)
COc1cccc(-c2nc3cc(SC)ccc3cc2CN(C(=O)c2csc(C)n2)C2CC2)c1	DT40 TDP1 no CPT inconclusive (no result: HT1080-NT tox, IL-1B inflam inh, HT1080 IDH1KD tx)
Cc1cnc(C2CC2)n1CCNS(=O)(=O)c1cc(F)cc(F)c1	none (no result: TDP1 cell CPT, HT1080-NT tox, IL-1B inflam inh, HT1080 IDH1KD tx, DT40 TDP1 no CPT)
COc1ccccc1CNc1nc(NCc2ccccc2)nc2ccsc12	TDP1 cell CPT 23.1µM, ALOX12 inh inconclusive, HT1080-NT tox 25.9µM, IL-1B inflam inh -100.3, HT1080 IDH1KD tx 18.4µM, DT40 TDP1 no CPT 14.6µM
CN(CC(=O)Nc1cccc(F)c1)C(=O)CSc1ccccc1	ALOX12 inh inconclusive, DT40 TDP1 no CPT inconclusive
CCN1C(=O)COc2ccc(-c3nc(NC(=O)c4ccncc4)sc3C)cc21	none (no result: TDP1 cell CPT, HT1080-NT tox, IL-1B inflam inh, HT1080 IDH1KD tx, DT40 TDP1 no CPT)
CC(=O)c1ccc(NC(=O)COC(=O)c2ccccc2N=Nc2ccc(N(C)C)cc2)cc1	TDP1 cell CPT inconclusive, IL-1B inflam inh inconclusive, DT40 TDP1 no CPT 21µM
CCn1cc(S(=O)(=O)c2ccccc2)c(=O)c2cc(F)c(N3CCCC3)cc21	TDP1 cell CPT 21µM, DT40 TDP1 no CPT inconclusive (no result: HT1080-NT tox, IL-1B inflam inh, HT1080 IDH1KD tx)
CCOc1ccccc1NC(=O)c1ccc2c(Cl)c3c(nc2c1)CCCC3	TDP1 cell CPT inconclusive, DT40 TDP1 no CPT 23µM (no result: HT1080-NT tox, IL-1B inflam inh, HT1080 IDH1KD tx)
CCOc1ccccc1NC(=O)COC(=O)CCOc1cc(C)ccc1C	ALOX12 inh inconclusive

Compound activity: PubChem BioAssay, National Center for Advancing Translational Sciences (NCATS)
